ELG1 DNA repair = ELG1-dependent DNA repair inhibition; HEK293T ELG1-luciferase reporter, luminescence, 16 h; DNA damage induced by 5-fluorouridine; Potency, µM (doses to about 46.1 µM), inactives show at the highest dose activity change, negative = inhibition, most hits filed as inhibitors; actives 2.3% (n = 330,000); AID 504467; also: potency is read from the fitted curve at half-maximal effect; nearly all actives have a fitted effect of over 55% in size
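Luminescence from the luciferase reporter, measured 30 min after ONE-Glo reagent at room temperature, was the read-out. Beforehand, 2,000 cells per well were exposed for 16 hr at 37 °C to 5-fluorouridine together with compound or vehicle.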
RORgamma inh = blocks mouse ROR gamma transcriptional activity. Drosophila S2 Gal4-RORgamma UAS-luciferase reporter, 20 h. Potency, µM (titrated, usually from 53.6 µM), for the others: at the highest dose activity change, negative = inhibition, most hits filed as inhibitors. actives 5.4% (n = 310,000); also: potency is read from the fitted curve at half-maximal effect; nearly all actives have a fitted effect of over 60% in size
Target sequence (P51450 whole entry, looked up, the tested form may be a part): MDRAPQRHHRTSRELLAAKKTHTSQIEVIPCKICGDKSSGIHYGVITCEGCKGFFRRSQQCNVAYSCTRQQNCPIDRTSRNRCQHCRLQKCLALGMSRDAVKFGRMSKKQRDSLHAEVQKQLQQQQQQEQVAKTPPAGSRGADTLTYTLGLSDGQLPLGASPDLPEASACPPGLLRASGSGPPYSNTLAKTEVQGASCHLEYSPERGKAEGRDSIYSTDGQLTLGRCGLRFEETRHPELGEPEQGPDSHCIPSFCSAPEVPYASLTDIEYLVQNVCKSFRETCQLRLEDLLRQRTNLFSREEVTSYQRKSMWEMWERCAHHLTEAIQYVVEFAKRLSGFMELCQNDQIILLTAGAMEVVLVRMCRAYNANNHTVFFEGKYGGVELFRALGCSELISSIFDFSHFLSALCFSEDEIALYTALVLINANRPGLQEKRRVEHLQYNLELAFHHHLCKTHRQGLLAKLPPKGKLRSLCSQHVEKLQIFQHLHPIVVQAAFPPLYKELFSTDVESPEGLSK
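Luminescence from a UAS-regulated Photinus luciferase reporter in stably transfected Drosophila Schneider cells is measured; decreased signal marks ROR gamma inhibition. Fusion expression is induced by 700 uM copper sulfate for 20 hr.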
DT40 TDP1 no CPT = qHTS for Inhibitors of human tyrosyl-DNA phosphodiesterase 1 (TDP1): qHTS in cells in absence of CPT; DT40 Tdp1-/- hTDP1 cells, no CPT, ATP luminescence, 48 h; Potency, µM (titrated, usually from 46.2 µM), for inactives: top-dose activity change, negative = growth inhibition, hits mostly inhibitors; actives 15% (n = 420,000); also: potency is read from the fitted curve at half-maximal effect; nearly all actives have a fitted effect of over 55% in size
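No-CPT arm: Tdp1-/-;hTDP1 DT40 cells (400/well) plus compounds, incubated ≥48 hr at 37 °C. Readout CellTiter-Glo luminescence.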
IL1B secr inh = blocks inflammasome-driven IL-1 beta release. THP-1 LPS/ATP IL-1B secretion, AlphaLISA, 16 h; hits give low values. activity change, % at 57.5 µM. actives 4.7% (n = 360,000); in the data active = activity change below about -50%; inconclusive = mostly about -30% to -49%
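THP-1 cells pretreated 1 hr with compounds (up to 57.5 uM final), then stimulated with LPS (250 ng/mL final) plus ATP (1.25 mM final); secreted IL-1B measured by AlphaLISA after 16 hr, decreased signal indicating inhibition.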
TDP1 cell CPT = DT40-hTDP1 cell growth loss with CPT. actives 12% (n = 420,000). AID 686979. Potency, µM (top dose mostly 46.2 µM), without a hit: at the highest dose activity change, negative = growth inhibition, most hits filed as inhibitors. chicken DT40 Tdp1-/-;hTDP1 cells + 20 nM CPT, ATP luminescence, 48 h; also: potency is read from the fitted curve at half-maximal effect; nearly all actives have a fitted effect of over 55% in size
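Cell growth measured by CellTiter-Glo luminescence after a minimum 48 h, 37 C compound exposure with 20 nM CPT in Tdp1-knockout DT40 cells stably expressing hTDP1, seeded 400/well; qHTS titration format.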
Gal4-VP16 FLuc = Gal4-VP16 reporter inhibition counter-screen. Drosophila S2 Gal4-VP16 UAS-luciferase, luminescence, 20 h. actives 3.5% (n = 310,000). Potency, µM (series often up to 53.6 µM), inactives show top-dose activity, negative = inhibition, usual class: inhibitors;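 also: Gal4-VP16 expression switched on by copper sulfate through the metallothionein promoter; potency is read from the fitted curve at half-maximal effect; nearly all actives have a fitted effect of over 50% in size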
* hit, by the source's call; [ ] = another dose, or the depositor's remark. The list is not random: actives were taken first. Their share in the collection is about 21%. Unless noted, calls follow the shape of the dose curve; as a rule, active = well fitted curve in the direction sought with a large enough effect; inconclusive = small, poorly fitted or top-dose-only effect, or another doubt; inactive = no such curve, though single readings can be large; an effect the other way counts as inactive or inconclusive. % is scaled to controls: 0 for no effect and ±100 for the full control effect.

`CCOC(=O)C1(C)CCCN(C(=O)c2ccc(OC)cc2OC)C1` (centres undefined) gave DT40 TDP1 no CPT 4%, IL1B secr inh 6 and TDP1 cell CPT 6%.
`COc1ccc(C(NC(=O)C2CCN(C/C=C/c3ccc(OC(C)=O)c(OC)c3)CC2)c2ccccn2)cc1` (centres undefined) gave DT40 TDP1 no CPT 21µM*, IL1B secr inh -17 and TDP1 cell CPT inconclusive.
Screening O=C(CN1CCN(Cc2ccc(F)cc2)CC1)Nc1nc2ccccc2s1 returned ELG1 DNA repair inconclusive, RORgamma inh 7%, DT40 TDP1 no CPT 26µM*, IL1B secr inh -7, TDP1 cell CPT -28% and Gal4-VP16 FLuc -4%.
CCCCNS(=O)(=O)c1cc(-c2nn(C)c(=O)c3ccccc23)ccc1C was read as ELG1 DNA repair 13%, RORgamma inh 1%, DT40 TDP1 no CPT -1%, IL1B secr inh -65*, TDP1 cell CPT inconclusive and Gal4-VP16 FLuc -6%.
For CC1S/C(=N/N=C2CCC(C(C)(C)C)CC2)NC1=O (centres undefined) the results were ELG1 DNA repair 10%, RORgamma inh 2.5µM*, DT40 TDP1 no CPT inconclusive, IL1B secr inh 51, TDP1 cell CPT inconclusive and Gal4-VP16 FLuc 5µM*.
COc1ccc(N2CCN(C(=O)c3ccc4c(c3)CC(c3ccccc3)OC4=O)CC2)cc1 (centres undefined) was read as ELG1 DNA repair -29%, DT40 TDP1 no CPT 21µM*, IL1B secr inh -11 and TDP1 cell CPT inconclusive.
For CC(C)CN1CC[C@@]2(CCCN(C(=O)c3cccc(F)c3)C2)C1 the results were RORgamma inh 0%, DT40 TDP1 no CPT -2%, TDP1 cell CPT 5% and Gal4-VP16 FLuc 2%.
For CC(=O)OC[C@H]1O[C@@H](O/N=C2/[C@H]3O[C@@H]3[C@@H](O)[C@H]3[C@H]2CCn2c(=O)n(-c4ccccc4)c(=O)n23)[C@H](OC(C)=O)[C@@H](OC(C)=O)[C@@H]1OC(C)=O the results were RORgamma inh 8%[10 µM] and Gal4-VP16 FLuc -1%[10 µM].
For Cc1ccc(F)cc1NC(=O)CCc1c(C)[nH]c(=O)c(C#N)c1C the results were ELG1 DNA repair 16%, RORgamma inh -3%, DT40 TDP1 no CPT -26%, IL1B secr inh 8, TDP1 cell CPT 3% and Gal4-VP16 FLuc -14%.
`Fc1ccccc1C1c2cccn2CCN1C(=S)Nc1ccc(Br)cc1` (centres undefined) gave ELG1 DNA repair -16%, RORgamma inh inconclusive, DT40 TDP1 no CPT inconclusive, IL1B secr inh -86*, TDP1 cell CPT 21µM* and Gal4-VP16 FLuc -13%.
CC(C)Sc1ccc(C(=O)Nc2ccc(F)cc2F)cn1 was read as ELG1 DNA repair inconclusive, RORgamma inh 27%, DT40 TDP1 no CPT 23µM*, IL1B secr inh -6, TDP1 cell CPT inconclusive and Gal4-VP16 FLuc 2%.
`N#Cc1nc(COc2ccccc2Cl)oc1NCc1cccnc1` gave ELG1 DNA repair 21%, RORgamma inh -8%, DT40 TDP1 no CPT inconclusive, IL1B secr inh -3, TDP1 cell CPT inconclusive and Gal4-VP16 FLuc inconclusive.
`COc1cccc(-c2ccc3c(N)c(C(=O)Nc4ccc(Cl)cc4F)sc3n2)c1` gave DT40 TDP1 no CPT inconclusive and TDP1 cell CPT -24%.
`C[C@H](CO)N1C[C@H](C)[C@@H](CN(C)S(=O)(=O)c2ccc3ccccc3c2)OCc2cnnn2CCCC1=O` gave DT40 TDP1 no CPT inconclusive, IL1B secr inh 12 and TDP1 cell CPT 3%.
